# From the supplement of paper PMC11018630
# Counter-ions that a name gives are not always drawn. ± gives the standard deviation of the averaged measurements. Over roughly 1,100 compounds, “day of extracellular matrix detachment from plate” has its median near 16; the lowest 2% begin near 10. The sample holds the lowest values, similar compounds and a random draw of the others, so the mix is not that of the screen.
# System: RDEB dermal fibroblasts EB71
# Experiment: day of extracellular matrix detachment from plate (days); higher = delayed detachment (less fibrotic matrix)
# Conditions: compound concentration: 10 uM
row,SMILES,day of extracellular matrix detachment from plate
1,CN1CCC(=C2c3ccccc3CCn3c(C=O)cnc32)CC1 [Alcaftadine],19.3 ± 2.5
2,O=C([O-])c1ccccc1O.[Na+] [Sodium salicylate],14
3,O=C(O[C@H]1CN2CCC1CC2)N1CCc2ccccc2[C@@H]1c1ccccc1 [Solifenacin succinate],27.3 ± 2.9
4,CN(C)[C@@H]1C(O)=C(C(N)=O)C(=O)[C@@]2(O)C(O)=C3C(=O)c4c(O)ccc(Cl)c4[C@@](C)(O)[C@H]3C[C@@H]12 [Chlortetracycline HCl],23 ± 6.9
5,COc1ccc(CNc2nc(N3CCC[C@H]3CO)ncc2C(=O)NCc2ncccn2)cc1Cl [Avanafil],18
6,CC[C@@H]1/C=C(\C)C[C@H](C)C[C@H](OC)[C@H]2O[C@@](O)(C(=O)C(=O)N3CCCC[C@H]3C(=O)O[C@H](/C(C)=C/[C@@H]3CC[C@H](Cl)[C@H](OC)C3)[C@H](C)[C@@H](O)CC1=O)[C@H](C)C[C@@H]2OC [Pimecrolimus],17.7 ± 4
7,CN1CCOC(c2ccccc2)c2ccccc2C1 (stereo not drawn) [Nefopam HCl],20
8,CO[C@H]1/C=C/O[C@@]2(C)Oc3c(C)c(O)c4c(O)c(c(/C=N/N5CCN(C)CC5)c(O)c4c3C2=O)NC(=O)/C(C)=C\C=C\[C@H](C)[C@H](O)[C@@H](C)[C@@H](O)[C@@H](C)[C@H](OC(C)=O)[C@@H]1C [Rifampin],12
9,"CCCS(=O)(=O)Nc1ccc(F)c(C(=O)c2c[nH]c3ncc(-c4ccc(Cl)cc4)cc23)c1F [Vemurafenib (PLX4032, RG7204)]",14 ± 1.7
10,Clc1ccc(CCC(Cn2ccnc2)Sc2c(Cl)cccc2Cl)cc1 (stereo not drawn) [Butoconazole nitrate],16
11,Nc1ccc(S(=O)(=O)Nc2ncccn2)cc1 [Sulfadiazine],12
12,Nc1ccc(S(=O)(=O)Nc2ncccn2)cc1 [Sodium sulfadiazine],18.2 ± 3.1
13,N=C(N)NC(=N)N1CCOCC1 [Moroxydine HCl],19.3 ± 6.3
14,Cc1cc(-n2c(=O)[nH]c(=O)n(C)c2=O)ccc1Oc1ccc(SC(F)(F)F)cc1 [Toltrazuril],15.7 ± 2.9
15,Clc1ccc(Nc2nnc(Cc3ccncc3)c3ccccc23)cc1 [Vatalanib (PTK787) 2HCl],25
16,"CNC(=O)[C@H](Cc1c[nH]c2ccccc12)NC(=O)[C@@H](CC(=O)NO)CC(C)C [Ilomastat (GM6001, Galardin)]",15
17,CNC(=O)[C@@H](NC(=O)[C@H](CC(C)C)[C@H](O)C(=O)NO)C(C)(C)C [Marimastat(BB-2516)],11.7 ± 1.1
18,CNC(=O)[C@H](Cc1ccccc1)NC(=O)[C@H](CC(C)C)[C@H](CSc1cccs1)C(=O)NO [Batimastat (BB-94)],9 ± 1.7
